The campaign covered roughly 400,000 compounds. About 2,100 (0.53%) were called active. Another 14% or so got no clear call; they are omitted. No rule for the calls is given here. What follows is part of a selection rich in actives, with near analogues and random picks from the rest.

Ataxin-2 (Homo sapiens), sequence (Q99700 whole entry): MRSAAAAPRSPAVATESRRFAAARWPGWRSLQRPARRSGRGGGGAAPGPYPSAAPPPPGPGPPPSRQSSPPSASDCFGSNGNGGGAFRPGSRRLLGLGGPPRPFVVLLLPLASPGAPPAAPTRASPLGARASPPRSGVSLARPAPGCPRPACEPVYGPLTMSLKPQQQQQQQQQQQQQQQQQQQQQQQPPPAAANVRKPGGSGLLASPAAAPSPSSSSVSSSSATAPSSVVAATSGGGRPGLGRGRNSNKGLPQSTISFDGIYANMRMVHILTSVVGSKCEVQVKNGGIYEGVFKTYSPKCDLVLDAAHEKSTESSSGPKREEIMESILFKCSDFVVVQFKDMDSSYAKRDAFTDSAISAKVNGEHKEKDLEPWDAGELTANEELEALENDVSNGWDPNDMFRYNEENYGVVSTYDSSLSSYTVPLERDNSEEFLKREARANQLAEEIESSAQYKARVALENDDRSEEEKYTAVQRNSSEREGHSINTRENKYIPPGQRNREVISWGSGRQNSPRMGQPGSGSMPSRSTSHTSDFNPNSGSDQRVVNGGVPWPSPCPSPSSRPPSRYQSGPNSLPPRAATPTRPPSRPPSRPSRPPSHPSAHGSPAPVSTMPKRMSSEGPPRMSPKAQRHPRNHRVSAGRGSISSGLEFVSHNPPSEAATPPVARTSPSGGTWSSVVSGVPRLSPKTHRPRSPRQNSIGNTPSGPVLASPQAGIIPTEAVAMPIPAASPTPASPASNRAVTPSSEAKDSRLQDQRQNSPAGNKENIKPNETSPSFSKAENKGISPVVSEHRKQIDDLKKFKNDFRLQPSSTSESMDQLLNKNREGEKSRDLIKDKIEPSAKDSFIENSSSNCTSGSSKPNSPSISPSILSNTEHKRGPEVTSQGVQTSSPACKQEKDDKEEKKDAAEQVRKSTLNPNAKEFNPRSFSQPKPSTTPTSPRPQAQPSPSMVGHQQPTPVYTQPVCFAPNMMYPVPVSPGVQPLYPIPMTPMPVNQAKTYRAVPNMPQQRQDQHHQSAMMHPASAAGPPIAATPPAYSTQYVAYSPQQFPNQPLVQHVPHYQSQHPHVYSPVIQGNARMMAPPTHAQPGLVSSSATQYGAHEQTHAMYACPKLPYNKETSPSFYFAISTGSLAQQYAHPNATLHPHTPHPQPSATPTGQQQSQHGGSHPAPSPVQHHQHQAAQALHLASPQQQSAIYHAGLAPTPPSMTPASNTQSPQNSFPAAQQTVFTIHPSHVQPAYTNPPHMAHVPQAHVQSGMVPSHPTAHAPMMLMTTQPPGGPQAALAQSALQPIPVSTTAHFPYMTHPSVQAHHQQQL

This test has as its target Ataxin-2 (Homo sapiens) (UniProt Q99700). The test can be described thus: qHTS for Inhibitors of ATXN expression. The class given is functional.
In the case of `COc1ccccc1Cc1c(-c2ccc(OC)c(OC)c2)nc2ccc(Cl)cn12`, the Potency was 39.8 µM (active).

As for `O=C(NCCc1cccc(Cl)c1)c1ccc(OC2CCN(Cc3ccccn3)CC2)cc1`, the Potency is 35.5 µM (active).

On to `CCOC(=O)C1=C(C)c2ccccc2N(C(=O)OC)C1(C)C(=O)OCC` (configuration not stated), for which the Potency is 35.5 µM (active).

On to `CC(=O)Nc1sc(/C(C#N)=C/c2ccc(Cl)c(Cl)c2)nc1-c1ccc(C)cc1`, for which the Potency result was “inactive”.

Take `Cc1cc(NC(=O)Cn2cc([N+](=O)[O-])cn2)n(Cc2ccc(F)cc2)n1`: the Potency entry was “inactive”.

For `CC(C)C(Cl)=NOC(=O)Nc1ccc(S(N)(=O)=O)cc1`, the Potency is 21.2 µM (active).

`O=C(NCCS(=O)(=O)N1CCN(c2ccccc2)CC1)C1CCCCC1`: the Potency result was “inactive”.

On to `CCOC(=O)C1(CC2CCCCO2)CCN(S(=O)(=O)c2ccc(OC)cc2)CC1` (configuration not stated), for which the Potency result was “inactive”.

Turning to `CC(Sc1nc(-c2ccc(F)cc2)cs1)C(=O)N1c2ccccc2CC1C` (configuration not stated), the Potency entry was “inactive”.

As to `COc1cc2sc3cc(NCCCN4CCOCC4)ccc3c(=O)c2cc1OC`, the Potency result is “inactive”.

Take `C[N+](C)(C)CCC(=O)N1C/C(=C/c2ccccc2)C(=O)/C(=C\c2ccccc2)C1`: the Potency was 8.44 µM (active).

Turning to `O=C(N/N=C/c1c(O)ccc2ccccc12)c1ccc(Br)o1`, the Potency result is “inactive”.

On to `CCN(Cc1ccncc1)C(=S)Nc1ccccc1C`, for which the Potency entry is “inactive”.

In the case of `COc1ccc(-c2cc(-c3cccs3)c(C#N)c(SCC(=O)NCc3ccccc3OC)n2)cc1`, the Potency was 35.5 µM (active).

Consider `CC1=NNC(=O)/C1=C\c1cn(-c2ccccc2)nc1-c1ccc(F)cc1`, for which the Potency was 8.91 µM (active).

Consider `CC1(C)Cc2c(sc3nc(SCC(=O)O)nc(N)c23)CO1`, for which the Potency entry is “inactive”.

For `CC1CN(Cc2cnc(Cl)s2)CC(C)O1` (configuration not stated), the Potency result is “inactive”.

Turning to `C[C@@H]1CCCCO[C@H](CN(C)Cc2ccccc2)[C@@H](C)CN([C@H](C)CO)C(=O)c2cc(NS(=O)(=O)c3ccc(Cl)cc3)ccc2O1`, the Potency is 35.5 µM (active).

For `Cc1ccc(-c2cc(C(F)(F)F)n3ncc(C(=O)N4CCCCC4c4cccnc4)c3n2)cc1` (configuration not stated), the Potency result was “inactive”.

Turning to `COc1ccccc1C1CN(c2ccccc2)N=C1c1cccs1` (configuration not stated), the Potency result was “inactive”.

On to `Cc1nn(CCCC(=O)NCc2ccc(F)cc2)c(=O)c2nccn12`, for which the Potency result was “inactive”.

As to `CCCn1c(O)c(C(=O)NCCc2ccc(OC)cc2)c(=O)c2ccccc21`, the Potency entry is “inactive”.

For the compound `Cc1cc(C)n2c(=O)c3ccc(Cl)cc3nc2c1C#N`, the Potency entry is “inactive”.

As for `COCCCNC(=O)/C(C#N)=C/c1c(N2CCN(C)CC2)nc2c(C)cccn2c1=O`, the Potency result was “inactive”.

Regarding `CC(C)OC(=O)CSc1nc(Cc2ccccc2)nc2ccccc12`, the Potency entry is “inactive”.

With `COc1ccc(/C=N/n2cnc3c4cc(C)ccc4nc-3c2O)cc1CN1CCCC1`, the Potency is 39.8 µM (active).

Consider `COC(=O)c1scc(C)c1NC(=O)CSc1ccc(Cl)cc1`, for which the Potency result was “inactive”.

In the case of `Cc1ccc(N2C(=O)C(Cl)=C(N3CCCCCC3)C2=O)c(C)c1`, the Potency result was “inactive”.

As to `COc1cccc(C2C=C(c3ccc(OC)cc3OC)Nc3nnnn32)c1` (configuration not stated), the Potency result was “inactive”.

Turning to `COc1ccc(C(=O)Nc2cccc(/C=C/c3nc(O)c4ccccc4n3)c2)cc1`, the Potency was 25.1 µM (active).

`CCOC(=O)c1c(NC(=O)c2ccc(S(=O)(=O)N(C)C3CCCCC3)cc2)sc2c1CCN(C(C)C)C2`: the Potency result was “inactive”.

With `CC1CCC(NC(=O)c2nn(C)c3c2CS(=O)(=O)c2ccccc2-3)CC1` (configuration not stated), the Potency is 39.8 µM (active).

For `Cc1cccc(C(=O)N[C@H](C(=O)Nc2ccc(S(=O)(=O)NC3=NCCCCC3)cc2)C(C)C)c1`, the Potency entry was “inactive”.

As for `Nc1ccc(-c2c3ccccc3nc3ccccc23)cc1`, the Potency entry is “inactive”.

Consider `COC(=O)N/N=C/c1cccc(OC(=O)c2ccc3c(c2)OCO3)c1`, for which the Potency entry was “inactive”.

Take `Cc1c(C(=O)Cc2ccccc2)n(C)c2ccccc12`: the Potency entry was “inactive”.

Turning to `O=C(NCCN1CCOCC1)c1cc2c(=O)n3ccccc3nc2n1Cc1ccccc1`, the Potency entry is “inactive”.

For `C[C@@H]1CN([C@@H](C)CO)C(=O)c2cccc(NC(=O)C3CCCCC3)c2O[C@@H]1CN(C)Cc1ccc(Cl)c(Cl)c1`, the Potency is 35.5 µM (active).

For the compound `Cc1ccc(-c2nc(Nc3ccc(N4CCOCC4)cc3)c3ccccc3n2)cc1`, the Potency entry was “inactive”.

Take `Cc1ccc(-c2nn3c(C)nnc3s2)cc1NC(=O)c1ccc(-c2ccc(Cl)cc2Cl)o1`: the Potency is 8.91 µM (active).

As to `CCOc1ccc(N2CC(C(=O)Nc3ccc(S(=O)(=O)NCC4CCCO4)cc3)CC2=O)cc1` (configuration not stated), the Potency result was “inactive”.

Regarding `Cc1ccccc1NC(=O)c1ccc2snnc2c1`, the Potency result is “inactive”.

In the case of `CCc1cc(=O)oc2c(CN3CCN(C)CC3)c(O)ccc12`, the Potency result is “inactive”.

As to `Cc1ccc(-c2ccc(CN3C(CC(C)C)C(=O)N(Cc4cn(CCC5OCCCO5)nn4)CCS3(=O)=O)cc2)cc1` (configuration not stated), the Potency was 20 µM (active).

For the compound `O=C(N/N=C\c1c(O)ccc2ccccc12)c1cncc(Br)c1`, the Potency result was “inactive”.

As for `COc1ccc(C2C3=C(O)CC(C)(C)CC3=Nc3c2c(=O)[nH]c(=O)n3Cc2ccccc2)cc1OC` (configuration not stated), the Potency entry was “inactive”.

For the compound `O=C1/C(=C/Nn2cnnc2)c2ccccc2C(=O)N1c1ccccc1`, the Potency entry was “inactive”.

`O=C(O)c1c2c(nc3ccc(Cl)cc13)CCC2`: the Potency result is “inactive”.

Turning to `Cc1ccc(-n2nnc3c(=O)n(CC(=O)N4CCOCC4)cnc32)cc1`, the Potency entry was “inactive”.

Take `COc1ccc2c(c1)/C(=C\c1cccc(/C=C3/C(=O)Nc4ccc(OC)cc43)n1)C(=O)N2`: the Potency was 0.891 µM (active).

As to `CCOC(=O)CNC(=O)C12CC3CC(C1)CC(c1ccc(C)cc1)(C3)C2`, the Potency result is “inactive”.

With `CN(C)CCn1cnc2c(c1=N)C(c1ccccc1)c1ccc3ccccc3c1O2` (configuration not stated), the Potency is 28.2 µM (active).

Take `Cc1cc(SCC(=O)Nc2cccnc2Cl)nc2ccccc12`: the Potency result is “inactive”.

As for `C=CCn1c(SCC(=O)c2[nH]c(C)c(C(=O)OCC)c2C)nc2scc(-c3ccc(OC)c(OC)c3)c2c1=O`, the Potency was 20 µM (active).

As to `COc1ccc(C(=O)COC(=O)c2sc(C)nc2C)cc1OC`, the Potency entry is “inactive”.

As for `Cc1ccc2nc3c(cc2c1)c(NC(=O)c1ccco1)nn3CC(C)C`, the Potency entry is “inactive”.

As to `COc1ccccc1[C@@H]1C(c2cccc(Cl)c2)=NN(c2ccc(Br)cc2)[C@H]1C(=O)N1CCOC1=O`, the Potency entry is “inactive”.

On to `Cc1ccc(NC(=O)CSc2nc3ccccc3c(=O)n2CCCN2CCCCC2)cc1C`, for which the Potency was 31.6 µM (active).

On to `O=S(=O)(NCC(Nc1ccc(Cl)cc1)c1ccccc1)c1ccccc1` (configuration not stated), for which the Potency was 22.4 µM (active).

Take `CCOc1ccccc1C(=O)NC(C(=O)NCc1ccc(F)cc1)C(C)C` (configuration not stated): the Potency entry was “inactive”.

On to `COC(=O)[C@]12CCCCC=C1N(Cc1cccc3ccccc13)C(=O)[C@H](CC(=O)N1CCN(C(=O)c3ccco3)CC1)C2`, for which the Potency was 22.4 µM (active).

Consider `CCC(C)n1c(=N)c(C(=O)NC2CCCCC2)cc2c(=O)n3cc(C)ccc3nc21` (configuration not stated), for which the Potency entry was “inactive”.

In the case of `CCc1nnc(NS(=O)(=O)c2ccc(N/C=C\C(=O)c3cccc(OC)c3)cc2)s1`, the Potency result is “inactive”.

`CCC(=O)Nc1cc2nc(O)cc(C)c2cc1C`: the Potency entry is “inactive”.

Take `O=c1oc2ccccc2cc1-c1nc2c(s1)CCc1ccccc1-2`: the Potency entry was “inactive”.

Regarding `COc1ccc(C2CC(c3ccc(OC)cc3OC(C)=O)=NN2C(=O)c2ccccc2)cc1` (configuration not stated), the Potency result is “inactive”.

For `CC(=O)c1ccccc1NC(=O)COC(=O)c1cc[n+]([O-])cc1`, the Potency result was “inactive”.

Consider `Clc1ncccc1OCc1ccccc1`, for which the Potency entry was “inactive”.

Take `CCOC(=O)c1sc(NC(=O)CSc2nc3c(cc2C#N)CCCCCC3)c(C#N)c1C`: the Potency result is “inactive”.

As to `CC(C)CN(CC(C)C)S(=O)(=O)c1ccc(C(=O)Nc2sc3c(c2C(N)=O)CC(C)(C)NC3(C)C)cc1`, the Potency result is “inactive”.

Regarding `Cc1cccc(OCC(O)Cn2c(=N)n(CCN3CCCCC3)c3ccccc32)c1` (configuration not stated), the Potency is 39.8 µM (active).

As for `COc1cc(/C=C/C=C2/CC/C(=C/C=C/c3ccc(O)c(OC)c3)C2=O)ccc1O`, the Potency is 13.4 µM (active).

These data come from ChEMBL document CHEMBL1201862, “PubChem BioAssay data set” (2004).
